Measured values: PubChem BioAssay (NCI)
Compounds without any hit were thinned out: in the full panel of roughly 79,000, 15% have a hit. No stated cut-off is given here; in the data, active means growth inhibition above about 70%; inactive means the rest.

Key:
[1] = NCI Yeast Anticancer Drug Screen. Data for the rad50 strain (AID 155);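 further: 0% = growth of vehicle-only cultures of the same strain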; conditions: S. cerevisiae rad50 strain growth inhibition; at 50.0 µM; active compounds read high
Procedure, shortened: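 Genetically altered yeast (DNA repair pathway); compound treatment; growth inhibition vs vehicle ctrl.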

[2] = NCI Yeast Anticancer Drug Screen. Data for the mec2-1 strain (AID 157); conditions: S. cerevisiae mec2-1 strain, at 50.0 µM, active compounds read high
Procedure, shortened: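 Cells of the genetically defined mec2-1 yeast strain are incubated with test compound. Inhibition of growth is calculated against vehicle-treated controls.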

[3] = NCI Yeast Anticancer Drug Screen. Data for the sgs1 mgt1 strain (AID 161);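 further: 0% = growth of cultures given vehicle only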; conditions: S. cerevisiae sgs1 mgt1 strain, at 50.0 µM, active compounds read high
Procedure, shortened: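 Inhibition of yeast growth, normalised to vehicle-treated controls, is reported for a strain bearing genetic alterations in DNA damage repair.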

[4] = NCI Yeast Anticancer Drug Screen. Data for the cln2 rad14 strain (AID 165);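 further: 0% = growth equal to vehicle treated cultures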; conditions: S. cerevisiae cln2 rad14 strain, at 50.0 µM, active compounds read high
Procedure, shortened: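 The screen exposed genetically defined yeast (cln2 rad14) to test compounds and scored growth inhibition relative to vehicle-treated controls.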

[5] = NCI Yeast Anticancer Drug Screen. Data for the bub3 strain (AID 167); conditions: S. cerevisiae bub3 mutant strain, at 50.0 µM, active compounds read high
Procedure, shortened: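 Yeast carrying a defined mutation is treated with each compound, and growth is compared with that of vehicle-exposed cells to give inhibition.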

[6] = NCI Yeast Anticancer Drug Screen. Data for the mlh1 rad18 strain (AID 175); conditions: S. cerevisiae mlh1 rad18 strain growth inhibition; at 50.0 µM; active compounds read high
Procedure, shortened: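 Compound-treated yeast growth, normalised to vehicle controls. Strain bears defined DNA repair mutations.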

Measured: growth inhibition

Cc1ccc(S(=O)(=O)OCC2C(c3ccccc3)CCC(c3ccccc3)C2COS(=O)(=O)c2ccc(C)cc2)cc1 (stereo unspecified)
inactive: [1] -5.6% | [2] -5.4% | [3] -16.1% | [4] -28.6% | [5] 4.25% | [6] 4.45%

O=C(CNC(=O)C(CO)NC(=O)OCc1ccccc1)OCc1ccccc1 (stereo unspecified)
inactive: [1] 12.4% | [2] 3% | [3] 9.35% | [4] 4.1% | [5] -0.1% | [6] 4.35%

COc1ccc(/C=C/C(=O)c2sc(NC(=S)NC(=O)c3ccc(Cl)cc3)nc2C)cc1OC
inactive: [1] 16.2% | [2] 13.2% | [3] 28.6% | [4] 9.8% | [5] -1.6% | [6] 7.2%

CC(=O)OCCOCNC(=S)N/N=C/c1ccc(Br)s1
inactive: [1] 15.3% | [2] -8.3% | [3] 20.1% | [4] 28.1% | [5] 9.2% | [6] -0.8%

COc1ccc2c(c1)Sc1c(Cl)c3c(c(Cl)c1=N2)Sc1cc(OC)ccc1N=3
inactive: [1] 19.5% | [2] -4.75% | [3] 0.7% | [4] 21.7% | [5] -2.2% | [6] 13.9%

CCCCC(CC)CO (stereo unspecified)
inactive: [1] -12.4% | [2] -25% | [3] -32.7% | [4] -108% | [5] -16.5% | [6] -20.3%

Cc1cc2c(C(C)C)c(O)c(O)c(C=Nc3ccc(-c4ccccc4)cc3)c2c(O)c1-c1c(C)cc2c(C(C)C)c(O)c(O)c(C=Nc3ccc(-c4ccccc4)cc3)c2c1O
inactive: [1] -24.2% | [2] -10.4% | [3] -24.2% | [4] -15.2% | [5] -8.5% | [6] -7.4%

CC1(C)COC(=O)OC1
inactive: [1] 17.8% | [2] 11.5% | [3] 16.4% | [4] 12.8% | [5] 14.8% | [6] 16.9%

C#CC1(O)CCCCCCCCC2(CCCCCCCC1)OCCO2
inactive: [1] -10.7% | [2] -10.8% | [3] -18.2% | [4] 13.7% | [5] -5.85% | [6] 1.25%

CCN(CC)CCn1[nH]c2c3ccc(=O)cc3sc3c(NCCN)ccc1c32
inactive: [1] 13.3% | [2] -3.35% | [3] -12.7% | [4] -5.55% | [5] 2.5% | [6] -2.4%

Cc1nc2ccc(-c3ccccc3)cc2nc1C
inactive: [1] -9.25% | [2] 5.7% | [3] -20.9% | [4] 4.45% | [5] -5.05% | [6] 3.7%

COc1cc(OC)cc(OCc2nc3cc(C(F)(F)F)ccc3nc2-c2ccccc2)c1
inactive: [1] -17.8% | [2] -3.5% | [3] 5.9% | [4] -6.2% | [5] -0.95% | [6] -53.8%

COc1ccc(N=NC(=S)NNc2ccc(OC)cc2Oc2ccccc2)c(Oc2ccccc2)c1
inactive: [1] 12.5% | [2] -0.4% | [3] 29.4% | [4] 11.8% | [5] -4.6% | [6] 3.35%

COc1ccc(CCCC2C(=O)CC(C)OC2=O)cc1OC (stereo unspecified)
inactive: [1] -26.9% | [2] 3.25% | [3] 2.1% | [4] -25.8% | [5] 3.05% | [6] -0.4%

CCCCOC(=O)C(=O)C(CC(CC)C(=O)c1ccccc1)C(=O)C=C(C)C (stereo unspecified)
inactive: [1] -28.9% | [2] -8.5% | [3] -9.55% | [4] -15.2% | [5] -13.6% | [6] 15.2%

O=C(O)c1ccccc1C(=O)CC(O)(C(F)(F)F)C(F)(F)F
inactive: [1] -20.6% | [2] 9.9% | [3] -1.5% | [4] -31.3% | [5] -10.9% | [6] -20.9%

CN(C)c1ccc(/C(=N\O)C(=O)O)cc1
inactive: [1] -15.2% | [2] -13.3% | [3] -2.2% | [4] -9.1% | [5] 0.1% | [6] 1.55%

CN(C)C(=O)c1ccc[n+](CC(=O)Nc2ccccc2)c1
inactive: [1] 0.7% | [2] -3.85% | [3] 13.1% | [4] -1.25% | [5] 4.05% | [6] -4.4%

COc1ccc(CN2CCCN(Cc3ccc(OC)cc3OC)C2c2ccccc2)c(OC)c1
inactive: [1] 19.6% | [2] 6.9% | [3] 8.05% | [4] 17.9% | [5] -4.6% | [6] 14.8%

CC(C)(C)c1c(C#N)nnc2cc(-c3ccccc3)nn12
inactive: [1] 7% | [2] 8.85% | [3] 21.9% | [4] 25.1% | [5] -17.3% | [6] 9.15%

CC(NC(=O)OC(C)(C)C)C(=O)NC(Cc1ccccc1)C(=O)NCC(=O)ON=C1CCCC1 (stereo unspecified)
inactive: [1] 37.1% | [2] 4.1% | [3] 32.6% | [4] 7.3% | [5] 1.9% | [6] 23.6%
